Laboratory results taken from PubChem BioAssay (NCI).
Several values for one entry are separate records, joined by “and”; a condition that tells them apart may be missing. Identical values can stand only once. The panel holds about 83,000 compounds, 20% with a hit somewhere; the sample as a whole holds those more often.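 Step 1: grow cells in 96-well plates. Step 2: add test compound at a single concentration. Step 3: incubate 48 h. Step 4: record percent growth.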 Values without a mark were called inactive. Activity calls are given as the source filed them. The calls were made as follows: active = growth percent below 10; inactive = the rest.

What follows are compounds tested on MDA-MB-468 breast (assay: NCI-60 one-dose screen, 48 h (100 = growth as untreated, 0 = no growth, -100 = all killed)). Conditions: 10 µM unless noted.
With `C#CC(=O)Nc1cccc2c1cc(C)n2-c1nc2c(c(NCc3ccccc3)n1)CCCC2` the growth was -63.3% (active). For `CC(C)c1ccc(/C=N/N=C(N)N)cc1`, the growth was 35.3%. With `C=C(C=O)[C@@H]1CC[C@]2(C)[C@H](CC=C3[C@H]4[C@@H](C)[C@H](C)CC[C@]4(C(=O)OC)CC[C@]32C)[C@@]1(C)CCC#N` the growth was -18.1% (active). For `O=C(NCCCNc1cc(-c2cn(-c3ccccc3)nc2-c2cccc(O)c2)ccn1)c1ccc(F)cc1`, the growth was -41.4% (active). For `Nc1nc(=S)ss1`, the growth was 101%. `COc1cc(/C=C/C(=O)N2CCN(C(=O)/C=C/c3ccccc3)CC2)cc(OC)c1OC` showed a growth of 107%. With `COc1ccc(C2=Nn3c(nnc3-c3ccc(Cl)cc3N)SC2)cc1` the growth was 100%. Compound `CC(=O)O[C@]1(C(C)=O)CC[C@H]2[C@@H]3C=C(Cl)C4=CC(=O)CC[C@]4(C)[C@H]3CC[C@@]21C` has a growth of 105%. Compound `CN1CCN(Cc2ccc(NC(=O)c3cncc(C#Cc4[nH]nc5ncncc45)c3)cc2C(F)(F)F)CC1` has a growth of 58%. With `O=C(Nc1ccc(Br)cc1F)c1cc(F)ccc1O` the growth was -0.885% (active). `Nc1ccc2c(c1)c(N)nn2C(=O)Nc1ccc(Cc2ccccc2)cc1` showed a growth of 98.4%. In the case of `Nc1ccccc1-c1n[nH]c(=O)[nH]c1=O`, the growth was 135%. `N#Cc1cccc(-c2nc3ccccn3c2NCCN2CCOCC2)c1` gave a growth of 111%. In the case of `COC(c1ccc2c(c1)OCO2)C(C)Br` (stereo not given), the growth was 93.4%. In the case of `O=C(Nc1cccc(-c2nc(-c3ccc(NC(=O)c4cccs4)cc3Cl)no2)c1)Nc1ccc(NC(=O)C2CC2)c(C(F)(F)F)c1`, the growth was -84.6% (active). With `O=c1oc2c(cc1-c1ccccc1)c(=O)[nH]c1ccccc12` the growth was 105%. With `O=C(C[P+](c1ccccc1)(c1ccccc1)c1ccccc1)C[P+](c1ccccc1)(c1ccccc1)c1ccccc1` the growth was -33.8% (active). With `COC1=CC(c2ccc[nH]2)=N/C1=C\c1[nH]c(C)c(C(=O)OC(C)C)c1C` the growth was -74.1% (active). `O=C(O)c1cn(C2CC2)c2cc(N3CCN(S(=O)(=O)c4ccc(Cl)c(Cl)c4)CC3)c(F)cc2c1=O` was tested, and the growth was -10.6% (active). In the case of `COc1cc([C@@H]2c3cc4c(cc3[C@H](O)[C@H]3COC(=O)[C@@H]23)OCO4)cc(OC)c1OC`, the growth was -1.25% (active) and -3.58% (active). `COc1ccc(S(=O)(=O)Nc2cc(/C=C\c3cc(OC)c(OC)c(OC)c3)cc(OC)c2OC)cc1` showed a growth of 19.5%. `O=C(/C=C/c1c[nH]c2ccccc12)c1cc2ccccc2o1` was tested, and the growth was 121%. With `COc1cc(-c2nc(SCCC(C)C)nc(Nc3ccc(S(N)(=O)=O)cc3)c2C#N)cc(OC)c1OC` the growth was 42.8%. `O=C(NCc1cccnc1)c1cc(-c2csc3c(=O)cc(N4CCOCC4)oc23)cc2c1OCCO2` showed a growth of 10.7%. `Cc1cc(NCCCNc2ccnc3cc(Cl)ccc23)nc(Nc2ccc(C(=O)N3CCCCC3)cc2)n1` was tested, and the growth was -19% (active). `COc1ccc(C(O)c2cc3c(N)c(C(=O)Nc4ccc(Br)cc4)sc3nc2C)cc1` (stereo not given) was tested, and the growth was -0.733% (active). `O=C(NN1C(=O)CSC1c1cccc([N+](=O)[O-])c1)c1ccc(NC(=O)c2ccccn2)cc1` (stereo not given) was tested, and the growth was 98.8%. Compound `Cc1nc(Nc2cn[nH]c2C(=O)Nc2ccc(CN3CCN(C)CC3)cc2)c2ccsc2n1` has a growth of 104%. Work on `CCn1cc(C(=O)O)c(=O)c2cc(F)c(N3CCN(S(=O)(=O)c4ccc(OC)c(OC)c4)CC3)cc21` yielded a growth of 100%. For `O=C1/C(=C\c2ccccc2)CN(C(=O)c2ccccc2F)C/C1=C\c1ccccc1`, the growth was -72.4% (active). For `C/C(=N\N=C(/C)c1cccc([N+](=O)[O-])c1)c1cccc([N+](=O)[O-])c1`, the growth was 86.1%. `O=C(N/N=C/c1ccccc1O)C(=O)Nc1ccc(F)cc1` gave a growth of 33%. Work on `COc1ccc2c(c1)C(CC(=O)NN)CCC2` (stereo not given) yielded a growth of 102%. With `Nc1c(C(=O)Nc2cccc(Cl)c2Cl)sc2nc3c(cc12)C(=O)CCC3` the growth was 71.8%. `NS(=O)(=O)c1ccc(Nc2nc(N/N=C/C=C/c3ccccc3)nc(Nc3ccccc3)n2)cc1` showed a growth of 15.6%. For `O=[N+]([O-])c1ccc2ncccc2c1Cl`, the growth was -2.71% (active). Compound `COc1ccc(CN2c3ccccc3Oc3ccccc32)cc1F` has a growth of 44.3%. `CCCCc1nc(Cl)c(C2CC(c3ccc(S(N)(=O)=O)cc3)=NN2c2cc(Cl)cc(Cl)c2)[nH]1` (stereo not given) was tested, and the growth was 22.1%. With `N#CCNc1ccc(C(=O)O)cc1` the growth was 92.8%. With `O=C(Nc1ccc(OCc2nnc(-c3ccccc3)o2)c(F)c1)Nc1ccc(Cl)c(C(F)(F)F)c1` the growth was 1.01% (active).
